Vaccinia mCherry: vaccinia inhibition (mCherry reporter). Vaccinia virus mCherry reporter infection, fluorescence. actives 0.63% (n = 310,000). Potency, µM (top dose mostly 36.5 µM), inactives show at the top dose activity change, negative = inhibition, most hits filed as inhibitors; calls by dose curve; tested in A549 cells; also: potency is read from the fitted curve at half-maximal effect; nearly all actives have a fitted effect of over 35% in size
HCV inh: HCV inhibition | Huh7.5.1 HCVcc-Cre infection, luciferase reporter, 44 h | Potency, µM (series often up to 41.8 µM), without a hit: at the top dose activity change, negative = inhibition, hits mostly inhibitors | actives 3.4% (n = 340,000); active = well fitted inhibition curve with a large enough effect; inconclusive = small, poorly fitted or top-dose-only effect, or another doubt; inactive = no such curve, though single readings can be large or run the other way; also: potency is read from the fitted curve at half-maximal effect
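Reporter virus HCVcc-Cre (~0.5 moi) infects cells exposed to compound; seeding density 1,000 cells/well with 4 h settling beforehand. Luminescence, 15 sec read, taken 44 h post-infection following a 15 min RT substrate incubation.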
HCMV antiviral: human cytomegalovirus inhibition; activity change, negative = inhibition, % at 57.5 µM; HFF cells, HCMV-luciferase reporter, 72 h; active compounds read low; actives 4.5% (n = 410,000); in the data active = activity change below about -60%; inconclusive = no clear call, values can overlap the other calls; inactive = above about -39%
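Inhibition of viral replication was scored as loss of reporter luminescence in HFFs infected with HCMV-luciferase (MOI 1 PFU/cell) for 72 h; compounds tested at 2 doses, normalized to buffer and Salinomycin controls.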
Marburg entry inh: inhibitors of Marburg virus binding or cell entry; actives 1.8% (n = 300,000); AID 540276; Marburg virus pseudotyped entry inhibition, cell reporter; Potency, µM (series often up to 37.8 µM), for inactives: at the highest dose activity change, negative = inhibition, hits mostly inhibitors; calls by dose curve; tested in HEK293 cells; also: potency is read from the fitted curve at half-maximal effect
Lassa entry inh: inhibitors of Lassa virus binding or cell entry | Potency, µM (doses to about 37.9 µM), without a hit: at the highest dose activity change, negative = inhibition, actives largely listed as inhibitors | actives 1.2% (n = 300,000) | Lassa virus pseudotype entry inhibition, cell reporter; calls by dose curve; tested in HEK293 cells; also: potency is read from the fitted curve at half-maximal effect; nearly all actives have a fitted effect of over 50% in size
Vaccinia Venus: inhibitors of vaccinia virus (Venus reporter); Vaccinia virus Venus reporter expression, fluorescence; Potency, µM (top dose mostly 36.5 µM), for the others: at the top dose activity change, negative = inhibition, actives largely listed as inhibitors; actives 0.46% (n = 330,000); AID 720580; calls by dose curve; tested in A549 cells; also: potency is read from the fitted curve at half-maximal effect; nearly all actives have a fitted effect of over 30% in size
An asterisk follows results filed as active; i = inactive; ? = inconclusive; . = not tested or not shown; ! = a repeat was not active; [ ] = dose if it differs, or a comment. Only some compounds are listed: those with a hit (about 7.8% of all), similar ones and a draw of the others. % is scaled to controls: 0 for no effect and ±100 for the full control effect.

SMILES | Vaccinia mCherry | HCV inh | HCMV antiviral | Marburg entry inh | Lassa entry inh | Vaccinia Venus
CCOc1ccccc1NC(=O)Cn1c(=O)n(CC(=O)NCc2ccccc2Cl)c(=O)c2sccc21 | -26.0% | . | 22.7 | ? | -0.5%[46.1 µM] | -28.9%
CC1(CCc2ccc(O)cc2)NC(=O)NC1=O (stereo not drawn) | i | 19.7% | 26.8 | -19.0% | 11.3% | -5.4%
C=C(C(=O)c1ccccc1)C(c1ccccc1)C(C)C(=O)c1ccccc1 (stereo not drawn) | ? | 4.3% | -88.8* | ? | ? | ?
C=Cc1ccc(Cn2c(C)c(C(=O)NCc3cccc(C)c3)sc2=O)cc1 | 2.9% | . | -65.0* | . | . | -0.3%
Cc1cc(C)c(O)c(-c2n[nH]c3c2C(c2cccc(O)c2)N(Cc2ccco2)C3=O)c1 (stereo not drawn) | 10µM* | 11.2µM* | -28.0 | . | . | ?
Cc1ccc(NC(=O)CN2CCCC2c2cccs2)cc1S(=O)(=O)N1CCCCC1 (stereo not drawn) | . | 7.94µM* | -63.4* | . | . | .
CC(C)CN(CC(C)C)CC(O)Cn1cc(/C=C/C(=O)c2ccccc2)c2ccccc21 (stereo not drawn) | -23.0% | . | 23.4 | 2.4%[46.1 µM] | ? | -13.7%
COc1ccccc1CCNCc1cc2cccc(C)c2nc1-c1cccs1 | -9.3% | . | . | . | . | -3.5%
C=CCN1C(=O)/C(=C\c2ccc(OC(=O)c3ccco3)c(OC)c2)SC1=S | 237.2% | -14.6% | -29.5 | . | . | i
CCCOc1ccc(-c2cccc(NS(=O)(=O)c3cc(OC)ccc3OC)c2)nn1 | -13.0% | . | -8.1 | . | 0.4%[46.1 µM] | -18.5%
COc1ccc(-n2c(CN3CCN(c4ccc(F)cc4)CC3)nc3ccc([N+](=O)[O-])cc3c2=O)c(OC)c1 | -2.3% | -30.0% | -92.4* | -20.8%[46.1 µM] | ? | -0.3%
Cc1ccc2cc(CN(CC3CCCO3)C(=S)Nc3ccccc3)c(=O)[nH]c2c1 (stereo not drawn) | ? | -14.0% | -37.2 | ? | -2.5% | -27.2%
CN(C)S(=O)(=O)c1cccc(-c2nn(-c3ccccc3)cc2/C=C2\SC(=S)NC2=O)c1 | ? | -8.6% | -82.0* | 22.4µM* | ? | ?
CCN(CC)c1ccc(NC(=O)CN2C(=O)c3cccnc3Sc3ccccc32)c(C)c1 | -22.8% | . | 42.7 | . | 20.7%[46.1 µM] | -20.2%
CCn1c(=O)cc(OCC(=O)Nc2ccc(C)cn2)c2ccccc21 | . | -14.7% | -60.8* | 26.6% | -8.9% | .
O=C(CCc1ccccc1)NC(NC(=S)Nc1ccc(Cl)cc1)C(Cl)(Cl)Cl (stereo not drawn) | ? | -12.1% | -38.6 | 11.2µM* | ? | ?
O=C(c1ccc(COc2ccc(F)cc2)o1)n1cccn1 | i | 19.2% | -103.8* | 17.0% | 14.4% | -11.0%
CN1CCN(CCCN2c3ccccc3Sc3ccc(Cl)cc32)CC1 | 11.2µM*! | ? | -28.7 | 10.3µM* | 9.2µM* | 11.2µM*
CCOc1ccc(C(=O)c2cn(CC(=O)Nc3ccc4c(c3)OCCO4)c3ccc(OC)cc3c2=O)cc1 | -5.8% | . | -37.8 | -20.3%[46.1 µM] | -16.5%[46.1 µM] | -7.2%
CCOc1cc(/C=C2/NC(=O)N(Cc3ccccc3F)C2=O)ccc1O | . | 10µM* | -60.6* | 15.8µM* | -25.0% | -27.8%
Cc1cccc(C)c1-n1nnnc1C(c1cc2ccccc2o1)N1CCC(n2c(=O)[nH]c3ccccc32)CC1 (stereo not drawn) | ? | . | -66.6* | . | . | ?
O=C(CSc1nc(-c2ccc(F)cc2)[nH]c1-c1ccc(F)cc1)Nc1ccc2c(c1)OCO2 | -20.6% | . | ? | ? | ? | -17.9%
CCCN(CCC)CC(O)Cn1cc(/C=C/C(=O)c2ccc(OCC)cc2)c2ccccc21 (stereo not drawn) | ? | . | -105.9* | ? | ? | ?
Cc1ncc2c(c1CNC(=O)/C=C/c1cccs1)CCN(C(=O)c1ccc3c(c1)OCCO3)C2 | -13.6% | . | . | . | . | -5.0%
COc1ccc([N+](=O)[O-])c(S(=O)(=O)c2ccc(Cl)cc2)n1 | ? | ? | -100.5* | 4.47µM* | ? | 10µM*
O=C(Nc1ccc(F)cc1F)c1cncc(Br)c1 | i | 13.0% | ? | ? | 16.0%[46.1 µM] | -11.6%
Cc1ccccc1-n1c(=O)c2c3c(sc2n2cnnc12)CCCC3 | -10.0% | . | -11.9 | 0.4%[46.1 µM] | -5.3%[46.1 µM] | 4.5%
CCCc1cc(=O)[nH]c(SCC(=O)Nc2sc3c(c2C#N)CCC(C)C3)n1 (stereo not drawn) | -4.3% | -1.8% | -61.0* | 33.2%[46.1 µM] | -10.0%[46.1 µM] | -23.7%
O=[N+]([O-])c1cc2c(cc1/C=N/Nc1nc(Nc3ccccc3)nc(N3CCCCC3)n1)OCO2 | . | ? | -75.4* | -25.5% | 1.4% | .
COc1ccccc1NC(=S)N(Cc1ccco1)Cc1cc2ccc(C)c(C)c2[nH]c1=O | ? | ? | ? | 11.2µM* | ? | ?

Screening data from PubChem BioAssay.
